Test results from PubChem BioAssay AID1851 (National Center for Advancing Translational Sciences (NCATS), 2009).
Out of some 16,000 compounds screened, about 4,000 (25%) were called active. Inconclusive results (about 26%) are left out. The list is a sample of the results. Values without a mark were called inactive. The call rests on the fitted dose curve; in most records, active means well fitted curve in the direction sought with a large enough effect; inconclusive means small, poorly fitted or top-dose-only effect, or effect the other way; inactive means no such curve, though single readings can be large or run the other way.

target: Cytochrome P450 2C9 (Homo sapiens) (UniProt P11712); experiment: Cytochrome panel assay with activity outcomes; conditions: recombinant CYP, pro-luciferin dealkylation, luminescence, p450-cyp2c9; series mostly up to 57.1 µM; activity, negative = inhibition: at the top concentration
Sequence (P11712 whole entry, looked up): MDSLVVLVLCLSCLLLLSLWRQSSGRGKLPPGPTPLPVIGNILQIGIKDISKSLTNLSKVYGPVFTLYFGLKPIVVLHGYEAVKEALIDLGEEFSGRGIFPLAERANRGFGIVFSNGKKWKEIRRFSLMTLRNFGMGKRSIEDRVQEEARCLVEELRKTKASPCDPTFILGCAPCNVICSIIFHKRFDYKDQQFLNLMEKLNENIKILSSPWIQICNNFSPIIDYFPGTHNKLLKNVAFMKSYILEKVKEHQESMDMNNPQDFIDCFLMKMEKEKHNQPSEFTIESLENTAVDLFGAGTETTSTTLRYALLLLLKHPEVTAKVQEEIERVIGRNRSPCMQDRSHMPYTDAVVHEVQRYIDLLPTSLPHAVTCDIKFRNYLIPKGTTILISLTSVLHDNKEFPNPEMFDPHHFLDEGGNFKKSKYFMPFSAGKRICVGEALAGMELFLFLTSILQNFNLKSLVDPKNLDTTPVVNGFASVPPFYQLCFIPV
On the % scale 0 is the no-effect control and ±100 the full control effect.

| SMILES | AC50 | activity, negative = inhibition |
| --- | --- | --- |
| Cc1ccc(C(=O)COC(=O)CNC(=O)C(c2ccccc2)c2ccccc2)cc1[N+](=O)[O-] |  | 4.36% |
| COC(=O)[C@H](N)Cc1ccc(Cl)cc1 |  | -6.72% |
| CC(=O)NCCNc1nc(-c2ccc(N(C)C)cc2)nc2ccccc12 |  | -16.1% [at 2.29 µM] |
| CCCSC1=C(C#N)C(c2cccnc2)C(C(=O)OCC)=C(c2ccccc2)N1 (stereo unspecified) | 8.91 µM (active) |  |
| COc1cccc(-c2cncnc2NCc2cnc(C)cn2)c1 |  | 4.41% [at 2.29 µM] |
| CCN1CCCC1CNC(=O)C(=O)Nc1ccc(OC)cc1 (stereo unspecified) |  | 3.7% |
| COc1cnc(-c2ccccn2)nc1Oc1ccc(Cl)c2ccccc12 | 12.6 µM (active) |  |
| COc1cccc(CNc2ccc3nc(-c4ccc(N)cc4)c(OC)n3n2)c1 |  | -6.12% |
| CNc1cc(-c2ccccc2CN(C)C)ncn1 |  | 24.8% [at 2.29 µM] |
| COCC(=O)N1CCC2(CC1)CN(C(=O)Nc1ccc(OC)cc1)C2 |  | -5.72% |
| Cc1ccc(C(=O)C(OC(=O)CNS(=O)(=O)c2ccccc2)c2ccccc2)cc1 (stereo unspecified) | 7.08 µM (active) |  |
| CCOc1ccc(NC2=NCC(=O)N2Cc2cccs2)cc1 | 17.8 µM (active) |  |
| O=c1c(-c2ccc(Cl)cc2)nc2cnc(N3CCOCC3)nc2n1C1CC1 |  | -5.18% |
| NCS(=O)(=O)O |  | -4.35% [at 11.4 µM] |
| COc1ccccc1NC(=O)Cn1cncc1-c1ccc([N+](=O)[O-])cc1 |  | -12.7% |
| Cc1nc2cnc(N3CCOCC3)nc2n(C)c1=O |  | -21.1% |
| CCCC(=O)Nc1nc2n(n1)C(c1ccccc1)CC(=O)N2 (stereo unspecified) | inactive |  |
| Cc1ccc(C(=O)NCc2ccc(N3CCN(C(=O)OC(C)(C)C)CC3)cc2)cc1 |  | -18.2% |
| CO[C@@H](C(C)C)[C@@H](C)[C@@H]1OC(=O)C[C@@H]1O |  | -15.2% [at 11.4 µM] |
| COC(=O)c1c(C)[nH]c(C)c1C(=O)c1ccccc1Cc1ccccc1 |  | -10.3% |
| COc1cccc(-c2nccc(NC3CCNCC3)n2)c1 |  | 9.19% [at 2.29 µM] |

| SMILES | AC50 | activity, negative = inhibition |
| --- | --- | --- |
| C[C@H](CN(C)C)C(=O)c1ccccc1C(=O)O |  | 4.19% [at 11.4 µM] |
| CC(NC(=O)C1(C)CC1(Br)Br)C(C)(C)C (stereo unspecified) | 31.6 µM (active) |  |
| CNS(=O)(=O)c1ccccc1C(=N)c1ccccc1 |  | 9.68% [at 11.4 µM] |
| Cc1cc(Cl)ccc1Nc1sc(C(=O)c2cc3cc(Cl)ccc3o2)c(N)c1C#N | 1.26 µM (active) |  |
| Cc1ccccc1-c1nc(-c2ccc(NC(=O)c3cccs3)cc2)no1 | 12.6 µM (active) |  |
| CN(C)c1ncc2nc(-c3ccc(Cl)cc3)c(=O)n(Cc3cccs3)c2n1 |  | -13.6% |
| FC(F)(F)c1ccccc1-c1nc(NCc2cccs2)c2ccccc2n1 |  | -25.9% [at 2.29 µM] |
| COc1ccccc1N1CCN(CCCCN2C(=O)CCC2=O)CC1 | 3.98 µM (active) |  |
| CCOc1cc(/C=N/n2cnnc2)c(Br)cc1O | 10 µM (active) |  |
| Cc1ccc(Nc2ncccc2C(=O)NCc2cccs2)c(C)c1 | 15.8 µM (active) |  |
| CC(C)=NO[C@@H](C)c1cc(-c2c(C)cc(C)cc2C)no1 |  | -0.976% [at 11.4 µM] |
| CCOC(=O)CSc1nnc(CNC(=O)c2ccc(OC)cc2)n1C1CCCCC1 |  | -9.65% |
| Cc1ccc(S(=O)(=O)O[C@H]2C[C@@H](C(C)(C)C)CC[C@@H]2c2ccccc2)cc1 |  | 5.88% [at 11.4 µM] |
| Cc1cc(NC(=O)c2ccco2)ccc1-n1cnnn1 | 10 µM (active) |  |
| COc1ccc2[nH]cc(CCNc3ncncc3-c3ccccc3CN(C)C)c2c1 |  | 4.66% [at 2.29 µM] |
| NC(=O)c1ccc(C2SCC(=O)N2Cc2ccccc2)cc1 (stereo unspecified) | 12.6 µM (active) |  |
| CC(=O)n1nc(-c2ccco2)nc1N |  | -29.7% |
| CC[C@@]1([N+](=O)[O-])C[C@H]2C=C[C@@H]1C2 |  | -0.495% [at 11.4 µM] |
| O=C(CSc1nc2ccccc2s1)Nc1nccs1 |  | -21% |
| Cc1cnc(CNc2ccnc(-c3ccoc3)n2)cn1 |  | 12.6% [at 2.29 µM] |
| CCOc1cc(CNCCO)c(Cl)cc1OCC(=O)NCCc1ccccc1 |  | -27.7% |

| SMILES | AC50 | activity, negative = inhibition |
| --- | --- | --- |
| N#Cc1c(SCC(N)=O)nsc1SCc1ccccc1Cl | 11.2 µM (active) |  |
| CC(=O)NCCNc1ncncc1-c1ccccc1C(F)(F)F |  | -11.4% [at 2.29 µM] |
| O=C(OCc1ccc(Cl)cc1)c1ccccc1C(=O)c1ccccc1 | 4.47 µM (active) |  |
| CN(Cc1ccco1)c1nc(-c2ccoc2)nc2ccccc12 |  | -3.83% [at 2.29 µM] |
| CCCCCCCCCCCCC/C=C\[C@@H](O)[C@H](CO)NC(C)=O | 3.16 µM (active) |  |
| COc1cccc(-c2[nH]nc3c2C(c2ccsc2)C(C#N)=C(N)O3)c1 (stereo unspecified) | 2.51 µM (active) |  |
| CCOC(=O)C1=C(c2ccccc2)N=c2s/c(=C\c3ccco3)c(=O)n2C1c1cccs1 (stereo unspecified) | 8.91 µM (active) |  |
| O=C(N/N=C/c1ccco1)/C(=C/c1cccc([N+](=O)[O-])c1)NC(=O)c1ccccc1 |  | -23.4% |
| O=C(Nc1cccc(F)c1)N1CC[C@@]2(CCCNC2)C1 |  | 2.75% |
| O=C(/C=C/c1cccc(Cl)c1)Nc1ccncc1 | 0.0447 µM (active) |  |
| COc1ccc(N=Cc2ccc(CNS(=O)(=O)c3ccc(Cl)cc3)o2)cc1 |  | -5.91% |
| O=C(Nc1ccccc1)N1CCC2(CC1)CCN(C(=O)c1cnccn1)CC2 |  | 12.7% |
| N#CCCn1c(=O)c(-c2ccccc2)nc2cnc(Nc3ccccc3)nc21 |  | 16.4% |
| Cc1ccc(C)c(NC(=O)NCc2ccc(Cl)cc2)c1 |  | -2.65% [at 11.4 µM] |
| COc1ccc(CCNc2cc(-c3ccccc3)nc3ncnn23)cc1 | 5.62 µM (active) |  |
| CCOC(=O)CSc1nnc(NC(=O)c2cccc(S(=O)(=O)N3CCCCCC3)c2)s1 | 1 µM (active) |  |
| CCOc1cc(NC(=S)Nc2ccccc2)c(OCC)cc1NC(=O)c1ccc(OC)cc1 | 1.78 µM (active) |  |
| NC(=O)C[C@H](N)C(N)=O |  | -1.03% [at 11.4 µM] |
| O=C(O)c1cc(=O)cc(C(=O)O)[nH]1 | inactive |  |
